# In PubChem BioAssay AID1159580 (chemical genetic matrix, 2015):
# Out of some 5,500 compounds screened, about 2,000 (36%) were called active. Roughly 18% stayed inconclusive and do not appear here. This is one part of the list. Unmarked numbers belong to inactive results. Cut-off read from the data, not from the text of the source: active = normalized growth mostly below about 0.91 (no sharp cut-off); inconclusive = no clear call, values can overlap the other calls; inactive = mostly above about 0.92.
# Assay: chemical genetic growth profiling, strain panel (AID 1159580);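 note: tested at 20 µM; growth read once vehicle control cultures reached saturation at 30 °C; 1 = growth at the plate median or of vehicle wells; lower values mean less growth of the strain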
# Details: S. cerevisiae deletion strains, growth OD
compound,measurement,setting,value
O=C1OC(Nc2ccccc2SCc2ccccc2Cl)c2ccccc21 (stereo unspecified),normalized growth,"locus YAR019C, strain CDC15, hits give low values",0.985
same,normalized growth,"locus YBL105C, strain PKC1, hits give low values",0.977
same,normalized growth,"locus YBR135W, strain CKS1, hits give low values",0.97
same,normalized growth,"locus YBR136W, strain MEC1, hits give low values",0.973
same,normalized growth,"locus YBR160W, strain CDC28, hits give low values",0.981
same,normalized growth,"locus YDL017W, strain CDC7, hits give low values",0.989
same,normalized growth,"locus YDL028C, strain MPS1, hits give low values",0.984
same,normalized growth,"locus YDL101C, strain DUN1, hits give low values",0.971
same,normalized growth,"locus YDL108W, strain KIN28, hits give low values",0.977
same,normalized growth,"locus YDL132W, strain cdc53, hits give low values",0.962
same,normalized growth,"locus YDL214C, strain PRR2, hits give low values",0.903
same,normalized growth,"locus YDR052C, strain DBF4, hits give low values",0.989
same,normalized growth,"locus YDR054C, strain cdc34, hits give low values",0.98
same,normalized growth,"locus YDR226W, strain ADK1, hits give low values",0.965
same,normalized growth,"locus YDR477W, strain SNF1, hits give low values",0.928
same,normalized growth,"locus YER123W, strain YCK3, hits give low values",0.89
same,normalized growth,"locus YER133W, strain GLC7, hits give low values",0.897
same,normalized growth,"locus YFL009W, strain cdc4, hits give low values",0.97
same,normalized growth,"locus YFL029C, strain CAK1, hits give low values",0.971
same,normalized growth,"locus YFR003C, strain YPI1, hits give low values",0.983
same,normalized growth,"locus YFR019W, strain FAB1, hits give low values",0.886
same,normalized growth,"locus YFR028C, strain CDC14, hits give low values",0.967
same,normalized growth,"locus YGR040W, strain KSS1, hits give low values",0.899
same,normalized growth,"locus YGR052W, strain FMP48, hits give low values",0.87
same,normalized growth,"locus YGR092W, strain DBF2, hits give low values",0.855
same,normalized growth,"locus YHR030C, strain SLT2, hits give low values",0.867
same,normalized growth,"locus YHR079C, strain IRE1, hits give low values",0.905
same,normalized growth,"locus YHR082C, strain KSP1, hits give low values",0.948
same,normalized growth,"locus YHR205W, strain SCH9, hits give low values",0.798
same,normalized growth,"locus YIL147C, strain SLN1, hits give low values",0.977
same,normalized growth,"locus YJL095W, strain BCK1, hits give low values",0.814
same,normalized growth,"locus YJL128C, strain PBS2, hits give low values",0.937
same,normalized growth,"locus YJL157C, strain FAR1, hits give low values",0.905
same,normalized growth,"locus YJR016C, strain ILV3, hits give low values",0.98
same,normalized growth,"locus YJR066W, strain TOR1 (second series), hits give low values",0.846
same,normalized growth,"locus YJR066W, strain TOR1, hits give low values",0.914
same,normalized growth,"locus YKL048C, strain ELM1, hits give low values",0.963
same,normalized growth,"locus YKL067W, strain YNK1, hits give low values",0.908
same,normalized growth,"locus YKL101W, strain HSL1, hits give low values",0.907
same,normalized growth,"locus YKL193C, strain SDS22, hits give low values",0.979
same,normalized growth,"locus YKL203C, strain TOR2, hits give low values",0.93
same,normalized growth,"locus YLR113W, strain HOG1, hits give low values",0.832 (active)
same,normalized growth,"locus YLR133W, strain CKI1, hits give low values",0.899
same,normalized growth,"locus YLR403W, strain SFP1, hits give low values",0.83
same,normalized growth,"locus YML070W, strain DAK1, hits give low values",0.903
same,normalized growth,"locus YMR001C, strain CDC5, hits give low values",0.98
same,normalized growth,"locus YMR205C, strain PFK2 (second series), hits give low values",0.912
same,normalized growth,"locus YMR277W, strain FCP1, hits give low values",0.979
same,normalized growth,"locus YNL006W, strain LST8, hits give low values",0.975
same,normalized growth,"locus YNL020C, strain ARK1, hits give low values",0.916
same,normalized growth,"locus YNL161W, strain CBK1, hits give low values",0.976
same,normalized growth,"locus YNL183C, strain NPR1, hits give low values",0.909
same,normalized growth,"locus YNL207W, strain RIO2, hits give low values",0.968
same,normalized growth,"locus YNL222W, strain SSU72, hits give low values",0.974
same,normalized growth,"locus YNL307C, strain MCK1 (second series), hits give low values",0.862
same,normalized growth,"locus YOL078W, strain AVO1, hits give low values",0.97
same,normalized growth,"locus YOL136C, strain PFK27, hits give low values",0.854
same,normalized growth,"locus YOR061W, strain CKA2, hits give low values",0.888
same,normalized growth,"locus YOR119C, strain RIO1, hits give low values",0.964
same,normalized growth,"locus YOR231W, strain MKK1, hits give low values",0.895
same,normalized growth,"locus YOR329C, strain SCD5, hits give low values",0.984
same,normalized growth,"locus YPL031C, strain PHO85, hits give low values",0.912
same,normalized growth,"locus YPL153C, strain RAD53, hits give low values",0.934
same,normalized growth,"locus YPL204W, strain HRR25, hits give low values",0.882
same,normalized growth,"locus YPL209C, strain IPL1, hits give low values",0.978
same,normalized growth,"locus YPL256C, strain CLN2, hits give low values",0.953
same,normalized growth,"locus YPR025C, strain CCL1, hits give low values",0.984
same,normalized growth,"locus YPR106W, strain ISR1, hits give low values",0.976
same,normalized growth,"locus YPR111W, strain DBF20, hits give low values",0.955
same,normalized growth,"strain NNK1, hits give low values",0.971
same,normalized growth,"strain TSCII, hits give low values",0.965
